This is one part of a sample in which hits are shown more often than they occur.
CtBP-E1A inh = blocks the CtBP interaction with E1A; AlphaScreen GST-E1A/His-CtBP binding, 1536-well; active compounds read low; activity change, % (concentration not given with the values); 340,000 tested, 0.49% active
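Protein mix (5X: 125 nM each GST-E1A, His-CtBP) was incubated with pinned compound 2 h at 37 deg C in dark, in 50 mM Tris pH 8.0 buffer with 300 mM NaCl. Glutathione donor and nickel acceptor beads followed; AlphaScreen signal read after 1 h.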
Six1-Eya2 inh = inhibitors of human Six1/Eya2 interaction | AlphaScreen GST-Six1/His-Eya2 binding, biochemical; active compounds read low | activity change, % (no concentration beside the values) | 360,000 tested, 0.56% active | AID 651725
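AlphaScreen with GST-Six1 and His-Eya2 (5X mix: 250 nM and 500 nM), glutathione donor and nickel acceptor beads; buffer 50 mM Tris pH 8.0, 300 mM NaCl, 1 mM TCEP; 1 h at 37 C in the dark.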
JMJD2E inh = JMJD2E (human) inhibition. B2RXH2. JMJD2E catalytic domain, FDH-coupled NADH fluorescence (FDH is formaldehyde dehydrogenase). Potency, µM (series often up to 57.1 µM), for inactives: at the top dose activity change, negative = inhibition, hits mostly inhibitors. 230,000 tested, 1.6% active; active = well fitted inhibition curve with a large enough effect, not every such curve was filed as active; inconclusive = small, poorly fitted or top-dose-only effect, or another doubt; inactive = no such curve, though single readings can be large or run the other way;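 also: potency is read from the fitted curve at half-maximal effect; 0% = wells with enzyme and -100% = buffer wells without enzyme; nearly all actives have a fitted effect of over 50% in size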
Target sequence (B2RXH2 1-337 limits assumed): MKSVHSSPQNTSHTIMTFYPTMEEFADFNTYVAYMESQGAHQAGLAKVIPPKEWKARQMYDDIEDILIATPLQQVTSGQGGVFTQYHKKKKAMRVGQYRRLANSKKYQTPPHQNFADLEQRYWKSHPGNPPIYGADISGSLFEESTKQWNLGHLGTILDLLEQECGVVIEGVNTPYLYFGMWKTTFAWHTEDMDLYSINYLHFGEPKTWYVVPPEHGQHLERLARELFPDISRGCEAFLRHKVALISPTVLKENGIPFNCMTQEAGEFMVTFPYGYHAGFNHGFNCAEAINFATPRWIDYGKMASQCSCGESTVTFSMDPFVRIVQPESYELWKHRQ
L3MBTL1 block = blocks human L3MBTL1; 230,000 tested, 0.66% active; Q9Y468; Potency, µM (doses to about 57.1 µM), for inactives: at the top dose activity, negative = inhibition, usual class: inhibitors; AlphaScreen L3MBTL1–H3K9me1 peptide binding; active = well fitted inhibition curve with a large enough effect; inconclusive = small, poorly fitted or top-dose-only effect; inactive = no such curve, though single readings can be large or run the other way; also: potency is read from the fitted curve at half-maximal effect; nearly all actives have a fitted effect of over 60% in size
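First, the protein-peptide complex forms for 30 min at room temperature (L3MBTL1 50 nM, biotinylated H3K9me1 peptide 75 nM). Next, compounds are pin-transferred and incubated 30 min. Finally, AlphaScreen beads are added and read after 30 min.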
The depositor's hits bear a star; ? = inconclusive; nt = not tested or not shown; [ ] = another dose, or the depositor's remark. Rule as the data show it, unless noted: active = activity change below about -65%; inconclusive = mostly about -30% to -63%; inactive = weaker than that. Unless noted, % is scaled to controls: 0 for no effect and ±100 for the full control effect.

SMILES	CtBP-E1A inh	Six1-Eya2 inh	JMJD2E inh	L3MBTL1 block
COc1cc2nc3n(c(=O)c2cc1OC)-c1ncccc1C(=O)NC3Cc1ccccc1 (stereo not drawn)	-6	-1	nt	nt
O=C1NC(=Nc2ccc3ccccc3c2)S/C1=C/c1ccco1	1	-5	-2%	28µM*
CC1=C(C#N)c2nc(N)c(C#N)c(C)c2/C1=C\c1ccc(-c2ccccc2C(=O)O)o1	-12	?	?	16µM*
COc1c(O)cc2c(c1O)[C@@H]1O[C@H](CO)[C@@H](O)[C@H](O)[C@H]1OC2=O	nt	-2	nt	nt
CCOc1cc(CNc2ccc(O)cc2)ccc1OCc1ccc(Cl)cc1Cl	?	-28	4.5µM*	?
COC(=O)[C@@H]1C[C@H]1[C@@H](NC(=O)c1ccc(Br)cc1)c1ccccc1	nt	nt	-1%	nt
CN(CC(=O)Nc1ccc(F)c(F)c1F)C(=O)C1(c2ccccc2)CC1	1	-1	nt	nt
O=C(O)c1cccc(-c2ccc(/C=N/Nc3nn[nH]n3)o2)c1	19	?	?	20µM*
CCn1c2ccc(C)cc2c2n[nH]c(=S)nc21	-88*	-75*	nt	-1%
Cc1onc(-c2ccccc2)c1C(=O)N1CCC(CO)(Cc2ccccc2)CC1	0	16	nt	nt
NNC(=S)NCc1ccco1	0	-6	-2%	-6%
COc1ccc(-c2cc(C(F)(F)F)nc(SCCC(=O)Nc3cc(C)on3)n2)cc1	5	3	22µM*	nt
O=C(NCc1ccco1)c1ccc(S(=O)(=O)N2CCCCC2)cc1	nt	4	?	2%
C=CC(=O)N1CCCC(Nc2nc(Nc3ccc(N(C)C(=O)CC)cc3C)nc3nc[nH]c23)C1 (stereo not drawn)	?	-67*	nt	2%
CCOC(=O)c1cc(C)[nH]c(=S)c1C#N	0	-5	18µM*	-6%
NC(=O)c1ccccc1NC(=O)c1ccc2ccccc2c1	-2	16	nt	9%
CCN(C(=O)COC(=O)Cc1coc2cc(C)ccc12)c1c(N)n(Cc2ccccc2)c(=O)[nH]c1=O	-11	3	nt	-3%
COc1cc(SSc2cc(OC)cc([N+](=O)[O-])c2N)c(N)c([N+](=O)[O-])c1	nt	-27	2.5µM*	nt
CCC(=O)NC(c1cc(Cl)c2cccnc2c1O)C1CC1 (stereo not drawn)	nt	nt	nt	-11%
Cc1[nH]n(-c2ccccc2)c(=O)c1N=Nc1ccccc1O	-81*	-87*	-22%	-24%
O=C(N/N=C/c1ccc(OC(=O)c2ccccc2Cl)cc1)c1cc(O)cc(O)c1	-74*	-68*	nt	nt
CCc1ccccc1N1CSC2=C(C#N)C(c3cc(OC)c(OC)cc3OC)CC(=O)N2C1 (stereo not drawn)	-27	-28	?	nt
CC(C)OC(=O)[C@@H]1CC[C@H](C)[C@@H](CCCC=O)O1	nt	nt	12%	nt
COc1cccc(/C=N/NC(=O)CSc2nnc(C)n2-c2ccccc2)c1O	?	?	28µM*	14%
COC(=O)c1cccc(NC(=O)c2nn(C)c(=O)c3ccccc23)c1	-85*	-83*	4%	-15%
SMILES	CtBP-E1A inh	Six1-Eya2 inh	JMJD2E inh	L3MBTL1 block
CCOc1ccc(-c2nnc3n2N=C(c2ccc(OC)cc2)CS3)cc1	1	3	6%	-1%
COc1ccc(/C=N/Nc2nn3cnnc3c3ccccc23)cc1	-74*	?	3%	-24%
CN(C)S(=O)(=O)c1cccc(NC(=S)Nc2cccc3cnccc23)c1	?	3	28µM*	-17%
C(=N\Nc1nncc2ccccc12)/c1ccccn1	-95*	-75*	nt	nt
O=C1C=C(NCCc2cc(Br)c(O)c(Br)c2)C(=O)c2ncccc21	-92*	-86*	nt	nt
Cc1cc(/C=C2/NC(=O)N(c3ccccc3)C2=O)c(C)n1C(C)C	-9	-14	22µM*	-17%
Clc1ccc(-c2cnnc(-c3ccccn3)n2)cc1	-84*	-86*	nt	3.2µM*
COC(=O)CN(C)C(=O)c1ccccc1OC1CCN(S(C)(=O)=O)CC1	6	7	nt	62%
CC(=NNc1nc2ccccc2o1)c1ncccn1	0	-90*	nt	nt
COc1cc(/C=N/Nc2nc3ccccc3o2)cc(OC)c1O	-24	-8	?	nt
O=C(O)c1cccc(COc2ccc3c(c2)CCC3)c1	-2	-1	11%	22µM*
COc1ccnc(CSC(N)=Nc2ccccc2C(F)(F)F)c1	-1	-16	-5%	-2%
Nc1ccccc1C(=O)N=Nc1[nH]c(N)c2ccccc12	-87*	-76*	6%	?
CCn1cc(C(=O)O)c(=O)c2cc(F)c(N/N=C/c3ccccc3)cc21	-74*	?	-1%	-4%
NC(=O)c1cc2nc(-c3ccco3)cc(C(F)(F)F)n2n1	-80*	-72*	?	-11%
CCCCc1cc2c(cn1)=C(OC(=O)CCC(=O)OC)C(C)(OC(=O)CC)C(=O)C=2 (stereo not drawn)	nt	nt	0%[11.4 µM]	nt
Cc1nc2ccccc2c(=O)n1/N=C/c1ccc2ccccc2c1O	-8	?	?	32µM*
c1ccc(CNCCN2CCNCC2)nc1	-72*	-86*	-6%	?
C=CCNc1nc2ccccc2nc1NS(=O)(=O)c1ccc(OC)cc1	2	3	nt	nt
CN(C)c1ccc(CCc2ccc(N)cc2)cc1	?	0	nt	nt
CC(=O)C(=Cc1cccc(C#N)c1)C(=O)c1ccccc1	-12	5	nt	nt
Nc1nc2c(ncn2-c2ccccc2)c(=O)[nH]1	-73*	?	nt	nt
CCCn1c(C)nnc1SCC(=O)NC1CCCCC1	3	-5	nt	nt
CC(=O)Nc1ccc(C(=O)Nc2nc(-c3ccccn3)cs2)cc1	-91*	-81*	?	-44%
COc1ccc(/C(=N/Nc2ncnc3ccccc23)C(=O)O)cc1	-69*	-77*	nt	nt
Cc1ccc(/C=N/NC(=O)CNC(=O)COc2ccccc2)cc1	2	5	0%	-3%
CC(=O)Nc1ccc(NC(=O)c2ccnn2C)cc1	-3	7	nt	nt
Cc1nn(-c2ccccc2)c2c1C(c1cccs1)C(C#N)=C(N)O2 (stereo not drawn)	-6	-12	-23%	nt

High-throughput results as filed in PubChem BioAssay.
